MITF inh: inhibitors of human MITF; 0.91% of 650,000 active; inhibition, % at 2.6 µM; O75030; AlphaScreen MITF homodimerization, bead proximity signal; in the data active = inhibition above about 50%;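 also: 0% = vehicle wells with protein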
GPR151 ag: activators of human GPR151; activation, % at 11.2 µM; AID 1508602; PathHunter beta-arrestin GPR151 cells, luminescence; Q8TDV0; 1% of 650,000 active; in the data active = activation above about 4.9%;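 also: 0% = median of compound wells and 100% = cells with positive control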
TEAD-YAP block: TEAD-YAP interaction inhibition | HEK-TIYL cells, TEAD-Gal4/YAP UAS-luciferase luminescence | inhibition, % at 9.12 µM | 1.4% of 640,000 active | AID 1259422; in the data active = inhibition above about 32%;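 also: 0% = median of test compound wells and 100% = reference inhibitor wells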
FBW7 activator: human FBW7 E3 ligase activation, primary screen; AlphaScreen FBW7–phospho-cyclin E peptide binding, activator screen; Q969H0; 0.13% of 650,000 active; normalized activity (activation), % at 26.1 µM; in the data active = normalized activity above about 1.9%;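 also: purified mutant Fbw7 with reduced substrate affinity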
Target sequence (Q969H0 whole entry, looked up): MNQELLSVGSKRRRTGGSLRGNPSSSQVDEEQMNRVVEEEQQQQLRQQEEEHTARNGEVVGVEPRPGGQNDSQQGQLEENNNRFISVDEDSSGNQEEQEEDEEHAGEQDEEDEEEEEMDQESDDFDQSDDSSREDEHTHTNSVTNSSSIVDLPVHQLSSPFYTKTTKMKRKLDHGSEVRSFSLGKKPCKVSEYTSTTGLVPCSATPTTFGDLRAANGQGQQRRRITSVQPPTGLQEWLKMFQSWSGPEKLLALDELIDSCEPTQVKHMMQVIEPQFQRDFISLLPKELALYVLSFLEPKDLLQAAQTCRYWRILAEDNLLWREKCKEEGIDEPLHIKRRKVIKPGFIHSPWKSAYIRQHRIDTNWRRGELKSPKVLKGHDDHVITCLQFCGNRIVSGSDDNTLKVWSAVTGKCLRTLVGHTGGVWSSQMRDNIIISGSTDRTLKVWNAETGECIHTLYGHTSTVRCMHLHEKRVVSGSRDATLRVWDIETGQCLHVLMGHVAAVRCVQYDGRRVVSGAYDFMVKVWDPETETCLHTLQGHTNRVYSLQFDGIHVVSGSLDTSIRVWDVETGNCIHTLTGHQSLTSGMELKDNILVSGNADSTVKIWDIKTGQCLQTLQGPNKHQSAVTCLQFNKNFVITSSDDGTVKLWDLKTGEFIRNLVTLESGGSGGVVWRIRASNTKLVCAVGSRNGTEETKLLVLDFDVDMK
An asterisk follows results filed as active. Compounds with a hit are over-represented: about 3.4% of the library has one in this group of screens.

For S=C(NCc1ccc(Cl)cc1)Nc1ccncc1 the results were MITF inh 9, GPR151 ag 1, TEAD-YAP block 44* and FBW7 activator 0.
O=C(Nc1ccccc1F)c1ccc(S(=O)(=O)N2CCc3ccccc3C2)cc1 was read as MITF inh 9, GPR151 ag 2, TEAD-YAP block 40* and FBW7 activator 0.
For COc1ccccc1CNC(=O)c1ncoc1-c1ccccc1C(F)(F)F the results were MITF inh -2, GPR151 ag -1, TEAD-YAP block -3 and FBW7 activator 0.
COCCNC(=O)/C(C#N)=C/c1cc(C)n(C)c1C was read as MITF inh -10, GPR151 ag 2, TEAD-YAP block -24 and FBW7 activator 0.
For Cn1c(=O)c2c(ncn2CC(=O)Nc2ccccc2)n(C)c1=O the results were MITF inh -3, GPR151 ag 3, TEAD-YAP block -17 and FBW7 activator 0.
For CCOC(=O)c1c(C)oc2ccc(N(C(=O)c3cccc([N+](=O)[O-])c3)S(=O)(=O)c3ccccc3)cc12 the results were MITF inh 9, GPR151 ag -1, TEAD-YAP block 5 and FBW7 activator 1.
`Cc1ccc(-c2cc(C(=O)N3CCOCC3)c3ccccc3n2)cc1` gave MITF inh -6, GPR151 ag -1, TEAD-YAP block -10 and FBW7 activator 0.
Screening COc1ccc(C(=O)Nc2ccc(-c3cn4ccsc4n3)cc2)c(OC)c1 returned MITF inh -5, GPR151 ag 0, TEAD-YAP block -15 and FBW7 activator 2.0*.
Screening CCNc1cc(C)nc(NCCNC(=O)Nc2cc(Cl)ccc2OC)n1 returned MITF inh 2, GPR151 ag -1, TEAD-YAP block 33* and FBW7 activator 0.
Screening O=C(Cn1c2ccccc2c(=O)c2ccccc21)Oc1ccc(F)cc1 returned MITF inh -2, GPR151 ag -1, TEAD-YAP block -7 and FBW7 activator 0.
For Cn1c(=O)c2sccc2n2c(CCCC(=O)N3CCCC3)nnc12 the results were MITF inh -1, GPR151 ag 1, TEAD-YAP block -16 and FBW7 activator 0.
Screening N#Cc1cc2cc3c(cc2nc1SCC(=O)NCc1ccc2c(c1)OCO2)OCCO3 returned MITF inh 18, GPR151 ag 0, TEAD-YAP block 50* and FBW7 activator 0.
O=C(Nc1ccccc1)Nc1ccc(N2CCOCC2)cc1 was read as MITF inh 3, GPR151 ag -4, TEAD-YAP block -35 and FBW7 activator 0.
`Cc1cccc(CN2CCN(C(=O)CCl)CC2)c1` gave MITF inh 2, GPR151 ag 2, TEAD-YAP block 38* and FBW7 activator 0.
For COc1ccc(OC)c(-c2csc(NC(=O)c3ccc(Cl)s3)n2)c1 the results were MITF inh -8, GPR151 ag -1, TEAD-YAP block 0 and FBW7 activator 0.
Screening O=C1CCC(CCNCc2ccccn2)N1CCc1ccc(F)cc1 (stereo not drawn) returned MITF inh 23, GPR151 ag -1, TEAD-YAP block -2 and FBW7 activator 0.
Screening COc1cccc(CNCCC2CCC(=O)N2CCn2cncn2)c1 (stereo not drawn) returned MITF inh -1, GPR151 ag -1, TEAD-YAP block 0 and FBW7 activator 0.
`O=S(=O)(c1ccc(-c2csc(N/N=C/c3cccs3)n2)cc1)N1CCCC1` gave MITF inh 7, GPR151 ag -1, TEAD-YAP block 51* and FBW7 activator 1.
Screening COc1cc(C2CC(=O)c3c([nH]c(C(=O)OCCOC(C)C)c3C)C2)cc(OC)c1OC (stereo not drawn) returned MITF inh 4, GPR151 ag 2, TEAD-YAP block 66* and FBW7 activator 0.
`N#Cc1cc(-c2ccnc(Nc3cccc(CN4CCCCC4)c3)n2)cc(N2CCOCC2)c1` gave MITF inh 16, GPR151 ag -1, TEAD-YAP block 86* and FBW7 activator 0.
CCOc1ccc(N2CSC3=C(C#N)C(c4ccco4)CC(=O)N3C2)cc1 (stereo not drawn) was read as MITF inh 69*, GPR151 ag 1, TEAD-YAP block -11 and FBW7 activator 0.
Screening Cc1cc(NS(=O)(=O)c2ccc(NC(=O)CCCOc3ccc(Cl)cc3)cc2)no1 returned MITF inh 1, GPR151 ag 2, TEAD-YAP block 4 and FBW7 activator 2.9*.
For O=C1CC(c2ccccc2)CC(O)=C1C=NCc1ccccc1Cl (stereo not drawn) the results were MITF inh 7, GPR151 ag 2, TEAD-YAP block 51* and FBW7 activator 0.
For CCN1CCN(Cc2ccc(OCc3ccccc3)c(OC)c2)CC1 the results were MITF inh -1, GPR151 ag 0, TEAD-YAP block -5 and FBW7 activator 0.
For CC(C)c1ccc(N/C=C/C(=O)c2ccco2)cc1 the results were MITF inh -20, GPR151 ag -1, TEAD-YAP block 78* and FBW7 activator 0.
For Cc1nn(-c2ccc(F)cc2)c2ncc(C(=O)NCCCn3ccnc3)c(Cl)c12 the results were MITF inh -9, GPR151 ag -1, TEAD-YAP block 65* and FBW7 activator 0.
CCCN1CCC(NCCc2cccc(Cl)c2)CC1 was read as MITF inh 32, GPR151 ag 1, TEAD-YAP block -9 and FBW7 activator 0.
Screening COC(=O)c1ccc(C2C(C#N)=C(N)OC(C)=C2C(=O)OC(C)(C)C)cc1 (stereo not drawn) returned MITF inh 10, GPR151 ag 1, TEAD-YAP block 0 and FBW7 activator 0.
Cc1ccc(C)n1-c1ccc(C(=O)NCC(=O)O)cc1 was read as MITF inh 66*, GPR151 ag 0, TEAD-YAP block 15 and FBW7 activator 0.
`NC(=O)c1ccccc1NC(=O)c1ccc(-c2ccccc2)cc1` gave MITF inh 1, GPR151 ag -1, TEAD-YAP block -18 and FBW7 activator 0.
N#CC(NC(=O)c1ccc(Cl)cc1)=C(Cl)Cl was read as MITF inh 32, GPR151 ag -1, TEAD-YAP block 37* and FBW7 activator 1.
For COc1ccc(/C=N/NC(=O)C(=O)Nc2cccc3ccccc23)cc1OC the results were MITF inh -4, GPR151 ag 0, TEAD-YAP block 3 and FBW7 activator 0.
COc1ccc(C(=O)Oc2cc3c4c(c2)C(C)=CC(C)(C)N4C(=O)C3=O)cc1OC was read as MITF inh 10, GPR151 ag 0, TEAD-YAP block 9 and FBW7 activator 0.
Screening O=C(Cc1cn(Cc2ccc(F)cc2)c2ccccc12)NCc1ccc2c(c1)OCO2 returned MITF inh -9, GPR151 ag 2, TEAD-YAP block -16 and FBW7 activator 0.
Cc1cc(C(=O)O)cc(S(=O)(=O)Nc2cccc([N+](=O)[O-])c2)c1C was read as MITF inh 11, GPR151 ag -1, TEAD-YAP block 3 and FBW7 activator 0.
Screening Clc1cnc2nc(-c3cccnc3)[nH]c2c1 returned MITF inh 9, GPR151 ag -1, TEAD-YAP block -50 and FBW7 activator 0.
For Cc1cc(C)nc(NS(=O)(=O)c2ccc(NC(=O)Cc3ccc(F)cc3)cc2)n1 the results were MITF inh 5, GPR151 ag 0, TEAD-YAP block -2 and FBW7 activator 0.
`C/C(=N\NC(=O)COc1ccccc1-c1ccccc1)c1ccc(O)cc1O` gave MITF inh -31, GPR151 ag 2, TEAD-YAP block 59* and FBW7 activator 0.
For Cc1cc(OCCCNCCO)ccc1C(C)C the results were MITF inh 32, GPR151 ag -1, TEAD-YAP block 64* and FBW7 activator 0.

Compound activity: PubChem, The Scripps Research Institute Molecular Screening Center
